Data taken from the supplement of paper PMC4894684.
Where a name gives a salt, the structure may show the parent alone. ± gives the standard deviation of the averaged measurements.

System: Toxoplasma gondii RH (in HFF)
Assay: parasite growth relative to the screen mean (all compounds = 100%); higher = less inhibition of parasite growth
Details: 5 µM; 72 h; oxygen 21 %
In short: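 Library compounds, held as 10 mM DMSO stocks, were pinned to 5 µM final onto confluent human foreskin fibroblasts in 96-well plates. The cells were infected within 2 h with RH β-Gal–GFP Toxoplasma (MOI 1:5), grown 72 h at 21% O2, and assayed for parasite number by CPRG β-Gal using in-plate standard curves. Growth is reported relative to the screen mean, in which all compounds = 100%, averaged over two screens, and CellTiter-Blue checked uninfected host-cell viability.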

| SMILES | parasite growth |
| --- | --- |
| OCCN(CCO)c1nc(N2CCCCC2)c2nc(N(CCO)CCO)nc(N3CCCCC3)c2n1 [Dipyridamole] | 142 ± 1.7% |
| COc1cc(C[C@H]2C(=O)OC[C@@H]2Cc2ccc(OC)c(OC)c2)ccc1O [Arctigenin] | 125 ± 10% |
| O=c1c(O)c(-c2ccc(O)cc2)oc2cc(O)cc(O)c12 [Kaempferol] | 155 ± 7.1% |
| COc1ccc(CN2C(=O)C(=O)c3cc(OC(F)(F)F)ccc32)cc1 | 68.6 ± 14% |
| O=C(O)Cc1cccc(OCCCN(Cc2cccc(C(F)(F)F)c2Cl)CC(c2ccccc2)c2ccccc2)c1 [GW 3965 hydrochloride] | 105 ± 15% |
| Cc1c(C(=O)N(C)C2CCCCC2)sc2nc3ccc(N)cc3n12 | 185 ± 31% |
| CS(=O)(=O)Nc1ccc([N+](=O)[O-])cc1Oc1ccccc1 [Nimesulide] | 98.5 ± 4.5% |
| NS(=O)(=O)Cc1noc2ccccc12 [Zonisamide] | 131 ± 2.2% |
| CN(C)C(=O)C(=O)c1cn(C)c2cc(Cl)c(C(=O)N3CCC(Cc4ccc(F)cc4)CC3)cc12 | 140 ± 28% |
| CCCCCCN(CCCCCC)C(=O)Cc1c(-c2ccc(Cl)cc2)[nH]c2ccc(Cl)cc12 | 175 ± 22% |
| N[C@H](C(=O)O)c1cc(O)cc(O)c1 | 119 ± 4.9% |
| Cc1cc(C)c(S(=O)(=O)Nc2cccc(C(F)(F)F)c2)c(C)c1 | 169 ± 30% |
| CC[N+](CC)(CC)CC(=O)Nc1c(C)cccc1C [QX 314 chloride] | 133 ± 29% |
| C[C@@]1(O)[C@H](O)[C@@H](CO)O[C@H]1n1cnc2c(NC3CCCC3)nc(Cl)nc21 | 85.3 ± 39% |
| c1cnc(N2CCN(Cc3ccc4c(c3)OCO4)CC2)nc1 [Piribedil] | 70.3 ± 8.6% |
| CC(C)NCC(O)COc1ccccc1-n1cccc1 (stereo not drawn) [Isamoltane hemifumarate] | 97 ± 39% |
| Cc1ccc2c(c1)c1c3n2CCNC3CCC1 (stereo not drawn) [Pirlindole mesylate] | 152 ± 16% |
| Nc1nnc(Sc2ncc([N+](=O)[O-])s2)s1 | 116 ± 26% |
| CN(C)CCCCSC(=N)N | 93.3 ± 15% |

| SMILES | parasite growth |
| --- | --- |
| CC(C)[C@H](CO)Nc1nc(Nc2ccc(C(=O)O)c(Cl)c2)c2ncn(C(C)C)c2n1 [Purvalanol B] | 141 ± 2.9% |
| CN1C(C(=O)Nc2ccccn2)=C(O)c2ccccc2S1(=O)=O [Piroxicam] | 153 ± 34% |
| NC(=O)Nc1sc(-c2ccc(F)cc2)cc1C(N)=O | 77.1 ± 11% |
| N[C@@H](Cc1cc(-c2ccc(Cl)cc2Cl)cc(CP(=O)(O)O)c1O)C(=O)O | 127 ± 26% |
| c1ccc(-c2n[nH]c3c2oc2ccccc23)cc1 | 103 ± 32% |
| CCCOc1ccc(Br)cc1-c1cc(-c2ccc(Cl)cc2)[nH]c1-c1ccncc1 | 37 ± 9% |
| Nc1ncnc2nc(-c3ccc(N4CCOCC4)nc3)cc(-c3cccc(Br)c3)c12 [ABT 702 dihydrochloride] | 100 ± 9.5% |
| Cc1cccc(C)c1OCC(C)N (stereo not drawn) [Mexiletine hydrochloride] | 141.59 ± 0.025% |
| O=C1Cc2c([nH]c3ccc(Br)cc23)-c2ccccc2N1 [Kenpaullone] | 100 ± 12% |
| CCCCC[C@H](O)/C=C/[C@H]1[C@H](O)CC(=O)[C@@H]1CCCCCCC(=O)O [Alprostadil] | 140 ± 6% |
| Clc1cccc2c1CN(C1=NCCN1)C2 | 92.2 ± 25% |
| N#C/C(=C\c1ccc(O)c(O)c1)C(=O)NCCCc1ccccc1 | 154 ± 16% |
| CC(C)C[C@H](NC(=O)N1CCCCCC1)C(=O)N[C@H](Cc1cn(C)c2ccccc12)C(=O)N[C@H](Cc1ccccn1)C(=O)O | 98.9 ± 45% |
| CCCN(CC1CC1)c1nc(C)nc(Nc2c(Cl)cc(Cl)cc2Cl)c1Cl | 116 ± 14% |
| COCCOC(=O)C1=C(C)NC(C)=C(C(=O)OC/C=C/c2ccccc2)C1c1cccc([N+](=O)[O-])c1 (stereo not drawn) [Cilnidipine] | 27.9 ± 21% |
| O=c1[nH]c2cc(Cl)ccc2c(O)c1-c1cccc(Oc2ccccc2)c1 | 103 ± 19% |
| CN(C)CCCSC(=N)N [Dimaprit dihydrochloride] | 73.36 ± 0.62% |
| Cc1cc(C)c(S(=O)(=O)Nc2ccccc2C(F)(F)F)c(C)c1 | 145 ± 10% |
| c1ccc(C(NCc2cccnc2)(c2ccccc2)c2ccccc2)cc1 | 48.8 ± 13% |
